An excerpt weighted towards active compounds, which were near 28% of everything screened.
D1 allo mod = D1 CRE-luciferase signal change, two-sided – cell-based, HEK293 D1, dopamine EC30, D1 allosteric modulator project, primary screen; D(1A) dopamine receptor (Homo sapiens), P21728; dopamine EC30 potentiation; actives deviate in either direction; B-score at 10 µM; 58,000 tested, 5.9% active;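 active = luminescence count or its row- and column-corrected plate score outside the 99.7% band of the plate's sample wells, on either side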
CYP2C19 inh = blockers of cytochrome P450 2C19 activity – biochemical, luminescence, ADME assay, primary screen; 96,000 tested, 21% active; inhibition, % at 5 µM; CYP2C19 Supersomes, luciferin-H EGE luminescence, 30 min;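 active = CYP2C19 inhibition above a set limit at 5 µM in the primary screen, cut at about 50% in these data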;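 also: plate controls were negative control wells for no effect and 2.5 mM tranylcypromine positive control for full effect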
Target sequence (P33261 whole entry, looked up): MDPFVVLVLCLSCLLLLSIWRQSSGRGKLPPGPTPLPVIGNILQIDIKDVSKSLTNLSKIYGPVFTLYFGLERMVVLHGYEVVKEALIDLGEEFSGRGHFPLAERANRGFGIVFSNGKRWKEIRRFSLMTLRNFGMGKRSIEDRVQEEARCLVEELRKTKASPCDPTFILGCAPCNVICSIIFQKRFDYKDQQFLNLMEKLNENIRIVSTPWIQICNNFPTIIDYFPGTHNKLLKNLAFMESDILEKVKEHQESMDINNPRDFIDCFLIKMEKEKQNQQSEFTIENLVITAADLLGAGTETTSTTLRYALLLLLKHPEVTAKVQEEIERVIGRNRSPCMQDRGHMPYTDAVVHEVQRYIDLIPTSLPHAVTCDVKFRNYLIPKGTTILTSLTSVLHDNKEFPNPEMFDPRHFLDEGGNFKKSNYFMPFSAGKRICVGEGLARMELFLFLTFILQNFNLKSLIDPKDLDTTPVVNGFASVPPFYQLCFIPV
CYP2C9 act = human CYP2C9 activators, primary screen, biochemical, luminescence; Cytochrome P450 2C9 (Homo sapiens), P11712; recombinant CYP2C9, luciferin-H conversion; stronger effect = higher value; factor 1 = untreated enzyme, 0 = blocked; activation factor at 5 µM; 96,000 tested, 1.4% active;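 active = activation factor of 2 or more for CYP2C9 at a 5 µM dose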;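 also: 0 = sulfaphenazole-blocked wells and 1 = vehicle-only wells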
hDAT+cocaine = changed hDAT dopamine uptake under cocaine IC80, either direction, primary screen, cocaine antagonist project, cell-based, LLC-PK1 hDAT, [14C]-dopamine uptake, MLSMR. Sodium-dependent dopamine transporter (Homo sapiens), Q01959. LLC-PK1 hDAT cells, [14C]-dopamine uptake with cocaine IC80; actives deviate in either direction. B-score at 10 µM. 110,000 tested, 1.3% active. AID 449768, 2010;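 active = Z score or B-score, a plate-position-corrected score, falls beyond the plate's 99.7% confidence bounds, in either direction; inactive = both scores lie inside the 99.7% bounds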;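 also: scored against the spread of the other compound wells on the same plate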
CYP2C19 act = human CYP2C19 activators, primary screen, biochemical, luminescence | Cytochrome P450 2C19 (Homo sapiens), P33261 | recombinant CYP2C19, luciferin-H EGE luminescence; stronger effect = higher value; 0 = fully inhibited enzyme, 1 = untreated enzyme | activation factor at 5 µM | 96,000 tested, under 10 active | AID 1025, 2008;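 active = activation factor of at least 2 at 5 µM in the primary screen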;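 also: 0 = wells with 2.5 mM tranylcypromine and 1 = vehicle-only wells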
CYP2C9 inh = blockers of cytochrome P450 2C9 activity – biochemical, luminescence, ADME assay, primary screen | P11712 | CYP2C9 Supersomes, luciferin-H conversion | inhibition, % at 5 µM | 96,000 tested, 20% active;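 active = blocking of liver enzyme CYP2C9 beyond about 50% at 5 µM, limit read from the data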
An asterisk follows results filed as active; . = no result shown.

SMILES | D1 allo mod | CYP2C19 inh | CYP2C9 act | hDAT+cocaine | CYP2C19 act | CYP2C9 inh
Cc1c(C(=O)NCC2COc3ccccc3O2)oc2ccc(S(=O)(=O)N(C)C3CCCCC3)cc12 (stereo not drawn) | . | 49.0 | 0 | -0.00595 | 0.5 | 95.1*
COc1ccc(-n2c(Cc3cccn3C)nnc2SCC(=O)Nc2ccc3c(c2)OCO3)cc1 | 0.732 | 3.0 | 0.9 | 0.515 | 1 | 10.4
NC(=O)C1CCN(C(=O)C2CCN(S(=O)(=O)c3ccccc3)CC2)CC1 | 0.015 | -12.2 | 0.8 | -0.399 | 1.1 | 17.3
COc1ccc(CN2CCN(c3ncccn3)CC2)c(OC)c1 | -2.07 | 45.2 | 0.9 | 0.119 | 0.5 | 7.3
CCCCCn1c(=O)c(C(=O)OCC)c(O)c2ccccc21 | -0.312 | -4.2 | 1 | 0.243 | 1 | 4.2
CC(C)(NO)/C(=N/O)c1ccc(Br)cc1 | 0.0357 | 64.2* | 0.9 | -0.556 | 0.4 | 9.6
C/C(=N/NS(=O)(=O)c1ccc(C)cc1)c1cccc(NC(=O)c2cccc(Cl)c2)c1 | . | -2.8 | 1 | -0.987 | 1 | 3.1
CCCCOC(=O)Cn1cnc2ccc(Br)cc2c1=O | -0.616 | 30.5 | 0.8 | 1.93 | 0.7 | 23.5
O=C(c1cnn2cccnc12)N1CCN(Cc2ccc3c(c2)OCO3)CC1 | -0.0105 | 11.6 | 1 | -1.05 | 0.9 | -3.6
Cc1nn(CCCC(=O)N2CCc3ccccc3C2)c(=O)c2cc3sccc3n12 | 0.0706 | 53.9* | 0.5 | . | 0.5 | 50.8*
CCOc1ccc(/C(O)=C2\C(=O)C(=O)N(c3cc(C)on3)C2c2ccccc2OC)cc1 (stereo not drawn) | 0.0527 | -1.2 | 1.1 | 0.439 | 1 | -8.8
COc1ccccc1N1CCN(C(=O)c2ccc(S(=O)(=O)N3CCCCCC3)cc2)CC1 | -1.93 | 52.4* | 0.3 | 0.244 | 0.5 | 71.4*
Cc1ccc(/C=C/C(=O)C2C(=O)c3ccccc3C2=O)cc1 | . | -5.9 | 0 | 0.0153 | 1.1 | 98.6*
O=C(Nc1ccc2oc(-c3ccccc3)nc2c1)c1ccc2c(c1)OCCO2 | -0.561 | 53.0* | 0.3 | 0.847 | 0.5 | 66.1*
Cc1cccc(C(=O)CC(=O)c2cc(Cl)ccc2O)c1 | . | 32.0 | 0.2 | 1.23 | 0.7 | 79.0*
O=C(O)C(CCCCN1C(=O)C2C3C=CC(C3)C2C1=O)N1C(=O)C2C3C=CC(C3)C2C1=O (stereo not drawn) | -0.316 | -12.4 | 1 | 0.366 | 1.1 | 4.0
CN(C)N=Nc1ccc(S(=O)(=O)N2CCSC2C(=O)O)cc1 (stereo not drawn) | . | . | . | -1.17 | . | .
C=CCn1c(N)c(C(=O)OC(C)(C)C)c2nc3ccccc3nc21 | 4.65 | 63.4* | 0.2 | 0.387 | 0.4 | 76.8*
C=CCC(Nc1ccccc1)C12C=CC(O1)C(C(=O)OC)=C2C(=O)OC (stereo not drawn) | . | . | . | -0.796 | . | .
CCC(C)(C)NC(=O)C(c1cccnc1)N(CCOC)C(=O)Cn1nnc2ccccc21 (stereo not drawn) | -0.777 | 7.5 | 0.9 | -0.232 | 0.9 | 5.2
COc1ccc(OCCOCCN2CCOCC2)cc1 | . | 9.8 | 1 | -0.908 | 0.9 | 4.4
NC(=O)C1CCN(c2ncnc3c2c(-c2ccccc2)cn3-c2ccccc2)CC1 | -3.79* | 8.4 | 0.9 | -0.142 | 0.9 | 9.5
CN(C(=O)c1ccccc1Cl)C1CCCCC1 | -0.874 | 75.4* | 0.6 | 0.142 | 0.2 | 37.4
CCCCCOc1ccc(CSc2ncn[nH]2)cc1 | . | . | . | 0.148 | . | .
N/C(Cc1ccc(Cl)c(Cl)c1)=N\OC(=O)c1cccs1 | . | 37.8 | 0.4 | 0.846 | 0.6 | 62.9*
COCCNC(=O)c1cnn2c(C(F)(F)F)cc(-c3ccc4c(c3)OCO4)nc12 | 0.0349 | 19.3 | 0.6 | -0.0127 | 0.8 | 36.1
COc1ccccc1NC(=O)CN1CCC(n2nnc3cc(F)ccc32)CC1 | -2.51 | 96.6* | 0.8 | 2.32 | 0 | 18.4
